# In the library only some 7.8% were active in any assay of this set; here they are far more common.
# TSHR agonist: activates the human thyroid stimulating hormone receptor. HEK293-CNG-TSHR cells (CNG channel as cAMP sensor), membrane potential dye, cAMP. 0.48% of 73,000 active. Potency, µM (titrated, usually from 57.1 µM), actives largely listed as activators; active = well fitted activation curve with a large enough effect in the main read-out, with a control signal flat, not every such curve was filed as active; inconclusive = small, poorly fitted or top-dose-only effect, or a change in a side signal; inactive = no such curve, though single readings can be large or run the other way; reference of the percent scale not stated here;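 note: the control signal comes from parental cells without the receptor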
#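 cAMP rise detected as CNG-channel membrane depolarization by fluorescent dye (emission 590 nm), 30 min after compound, following 60 min dye loading containing 100 uM RO 20-1724 at room temperature. Cells: TSHR/CNG HEK 293, with parental CNG HEK 293 as control.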
# HEK293 cAMP ctrl: parental HEK293 cAMP activation (counter-screen); parental HEK293 CNG cAMP sensor, membrane potential fluorescence; Potency, µM (doses to about 57.1 µM), most hits filed as activators; 2.5% of 73,000 active; AID 938; note: nearly all actives have a fitted effect of over 55% in size
#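 Parental HEK 293 cells stably expressing a modified CNG channel (no TSHR) report cAMP rise as membrane depolarization. Membrane potential dye with 100 uM RO 20-1724 was loaded for 60 min at room temperature, then compound added for 30 min; fluorescence read at 590 nm.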
# Bst PK mod: pyruvate kinase (B. stearothermophilus) modulation; purified pyruvate kinase, luminescence ATP production; ribose 5-phosphate activator present at AC10; AID 361; Potency, µM; 1.2% of 51,000 active; in the data active = potency below about 11 µM; inconclusive = mostly about 12 µM to 25 µM;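 the screen sought inhibitors and activators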
# FLuc inh: inhibitors of firefly luciferase | P08659 | purified firefly luciferase, luminescence, 8 min | Potency, µM (top dose mostly 57.1 µM), hits mostly inhibitors | 2.2% of 72,000 active | AID 411; note: nearly all actives have a fitted effect of over 40% in size
#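 Firefly luciferase (PKLight detection mix) with 10 uM ATP in pH 7.2 imidazole buffer (KCl, MgCl2, Tween 20, BSA). Compounds tested across a concentration series (qHTS). Luminescence read after 8 min at ambient temperature.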
# Tau fil binding: binders of human tau filaments; Potency, µM (series often up to 57.1 µM); 2% of 71,000 active; P10636; recombinant tau filaments, thioflavin S fluorescence, 15 h; filaments grown with octadecylsulfate alongside compound;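 note: actives lower thioflavin S fluorescence by blocking filaments or displacing dye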
#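 Assay mix: 1 uM His-tagged tau, 30 uM sodium octadecylsulfate, thioflavine S dye in HEPES/NaCl/DTT buffer. Compound is added prior to the inducer. Fluorescence after 15 h at 37 C.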
# ALOX15 inhib: 15-hLO (ALOX15) enzyme inhibition; P16050; purified 15hLO-1, xylenol orange hydroperoxide absorbance; Potency, µM (highest dose often 57.1 µM), actives largely listed as inhibitors; 1.4% of 74,000 active; note: nearly all actives have a fitted effect of over 55% in size
# Target sequence (P16050 whole entry, looked up): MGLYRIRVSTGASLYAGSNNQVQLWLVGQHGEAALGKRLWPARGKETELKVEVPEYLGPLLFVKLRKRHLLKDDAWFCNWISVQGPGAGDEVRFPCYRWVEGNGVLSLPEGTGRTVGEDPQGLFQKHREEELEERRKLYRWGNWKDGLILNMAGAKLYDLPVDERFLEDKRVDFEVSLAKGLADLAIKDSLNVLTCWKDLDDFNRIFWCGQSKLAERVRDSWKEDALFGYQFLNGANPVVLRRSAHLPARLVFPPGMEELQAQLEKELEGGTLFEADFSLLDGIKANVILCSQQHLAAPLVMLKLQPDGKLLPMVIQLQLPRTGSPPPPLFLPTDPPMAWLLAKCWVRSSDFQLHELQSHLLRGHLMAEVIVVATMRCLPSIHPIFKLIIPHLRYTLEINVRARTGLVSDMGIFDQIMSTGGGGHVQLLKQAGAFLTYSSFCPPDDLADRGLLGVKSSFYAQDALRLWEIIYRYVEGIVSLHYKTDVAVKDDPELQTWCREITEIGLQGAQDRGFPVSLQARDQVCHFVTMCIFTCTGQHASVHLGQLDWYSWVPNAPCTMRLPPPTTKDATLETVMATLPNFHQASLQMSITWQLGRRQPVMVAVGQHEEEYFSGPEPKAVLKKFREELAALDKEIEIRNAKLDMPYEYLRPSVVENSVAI
#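 Compounds were preincubated 15 min at room temperature with 40 nM purified human enzyme (25 mM Hepes pH 7.5, 0.01% Triton X-100); 50 uM arachidonic acid reacted 6 min. Fe-xylenol orange detection, 30 min, absorbance ratio 573/405 nm.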
# Hits are given with their value; 0 = inactive; ? = inconclusive; - = not tested or not shown; [ ] = another dose, or the depositor's remark. Unless noted, calls come from the whole dose curve; as a rule, active = well fitted curve in the direction sought with a large enough effect; inconclusive = small, poorly fitted or top-dose-only effect, or another doubt; inactive = no such curve, though single readings can be large; an effect the other way counts as inactive or inconclusive.
SMILES,TSHR agonist,HEK293 cAMP ctrl,Bst PK mod,FLuc inh,Tau fil binding,ALOX15 inhib
C(=C\c1ccccc1)/CN1CCN(c2ncnc3c2oc2ccccc23)CC1,-,0,0,13µM,0,0
CCOC(=O)C1CCN(S(=O)(=O)c2ccc3[nH]c(=O)oc3c2)CC1,0,0,-,0,0,0
COc1cc(-c2noc(-c3cccs3)n2)cc(OC)c1OC,0,0,0,0,0,0
O=S1(=O)N=C(Nc2nc3c(s2)CCCC3)c2ccccc21,0,0,4.5,2.5µM,0,0
Nc1nc2c(C(=O)NCc3cccs3)nnn2c2cccc(Cl)c12,0[11.4 µM],0[11.4 µM],-,0[11.4 µM],0[11.4 µM],0[11.4 µM]
CCC1(C)Cc2ccccc2/C(=C/C(=O)N2CCCCC2)N1 (stereo not drawn),?,16µM,0,0,0,0
CC(C)(C)n1nnnc1C(c1cccs1)N(Cc1ccccc1)Cc1cccnc1 (stereo not drawn),?,16µM,0,0,0,0
CC(C)(C)/C(O)=C(/C#N)c1nc2ccccc2[nH]1,0,0,-,0,0,0
CCc1ccc(-c2cn(-c3nc(C)cc(C)n3)c(=N)o2)cc1,?,25µM,-,16µM,0,0
CCOCCCn1c(C)nc2c(c1=O)c1nc3ccccc3nc1n2CCC1=CCCCC1,?,20µM,0,0,1.6µM,25µM
C=C1CC[C@@H](O)C/C1=C/C=C1\CCC[C@]2(C)[C@@H]1CC[C@H]2[C@@H](C)CCCC(C)C,0,0,-,0[11.4 µM],?,-
O=C(Nc1ccc2c(c1)OCO2)C1CC(c2ccccc2Cl)=NO1 (stereo not drawn),0,0,0,0,0,0
C[C@@H]1CCN=C(N)S1,0,0,-,0,?,0
COc1cccc(Nc2ncc3nc(C)c(=O)n(C4CC4)c3n2)c1,0,0,-,0[11.4 µM],0,0
O=C1c2ccccc2NC2CCCCC12 (stereo not drawn),?,5µM,0,0,0,0
CCOc1ccc(S(=O)(=O)N2CCc3ccccc3C2)cc1,0,0,0,0,0,0
CCCCCCSC1=C(C#N)C(c2ccc(O)cc2)CC(=O)N1 (stereo not drawn),0,0,0,0,0,20µM
c1ccc2c(c1)OCC(c1nnc3sc(-c4cnccn4)nn13)O2 (stereo not drawn),0,0,0,0,25µM,?
COC(=O)CC1=COC2OCC3=CC[C@@H]1C32 (stereo partly drawn),0[11.4 µM],0[11.4 µM],-,-,-,0[11.4 µM]
Ic1ccc2c(c1)N(c1ccccc1)c1cc(Nc3ccc4nc5ccc(I)cc5[n+](-c5ccccc5)c4c3)ccc1N2,0[11.4 µM],0[11.4 µM],-,0[11.4 µM],4µM,0[11.4 µM]
Nc1nc2c(c(=O)[nH]1)N[C@H](CCNc1ccc(C(=O)O)cc1)CN2,0[11.4 µM],0[11.4 µM],-,0[11.4 µM],0[11.4 µM],0[11.4 µM]
CCOc1cc(C)nc(N2CCCC(C(=O)NCc3ccccc3F)C2)n1 (stereo not drawn),?,?,0,0,0,0
O=C1C2C(C(=O)N1c1ccncc1)C1C=CC2C12CC2 (stereo not drawn),0,0,0,0,0,0
CCOC(=O)c1cnc2c(C#N)c(C)nn2c1C,0,0,0,0,0,0
CC(=O)[C@@]1(O)CC[C@@H]2[C@@H]3CCC4=CC(=O)CC[C@@]4(C)[C@H]3CC[C@]21C,0,0,-,0,0,0
SMILES,TSHR agonist,HEK293 cAMP ctrl,Bst PK mod,FLuc inh,Tau fil binding,ALOX15 inhib
COc1ccc2nc(NCc3ccccc3)[nH]c2c1,0,0,-,16µM,0,0
[O-]/[N+](=C\c1ccncc1)c1ccc(Br)cc1,0,0,-,7.9µM,0,0
CC1CCN(Cc2c(C#N)c3ccccc3n2C)CC1,0,0,0,0,0,25µM
Cn1c(NCc2c[nH]c3ccccc23)nc2ccccc21,0,0,-,25µM,0,0
O=S1(=O)N=C(N2CCOCC2)c2ccccc21,-,0,0,0,0,0
COCC(C)NC(=O)NC1(C(F)(F)F)Oc2ccc(Cl)cc2O1 (stereo not drawn),0,0,0,0,0,0
COc1cccc(Cn2c(=O)c(-c3ccc(F)cc3)nc3cncnc32)c1,0,0,-,0[11.4 µM],?,?
Brc1ccc(-c2cn3cccnc3n2)cc1,0,0,5.9,?,0,0
O=C1[C@H]2[C@H]3[C@H](O)[C@H](O)C/C(=N/OC[C@@H](O)COCc4ccco4)[C@H]3CC[C@@H]2C(=O)N1Cc1ccc2c(c1)OCO2,0[11.4 µM],0[11.4 µM],-,0[11.4 µM],-,0[11.4 µM]
CCCCCOc1ccc(C(=O)NCC(=O)NCC(=O)OCC)cc1,-,-,0,0,-,-
O=C(N1CCOCC1)N1CCN(c2nc(-c3ccc(F)cc3)cs2)CC1,0[11.4 µM],0,0,16µM,0,0
CCOC(=O)CNc1ccc2c(c1)OCO2,0,0,0,0,0,2µM
CCN(CC)S(=O)(=O)c1cc(C(=O)Nc2ccccc2C(=O)O)ccc1OC,0,0,-,20µM,0,0
N#CC1=C2SCN(Cc3ccco3)CN2C(=O)CC1c1cccc2ccccc12 (stereo not drawn),0,0,0,0,?,7.9µM
Cn1cc(-c2nc3ccccc3[nH]2)c2ccccc21,?,0,?,13µM,0,0
Cc1cc(C(=O)CSc2nc3ccc(Cl)cc3[nH]2)c(C)n1C,0,0,-,0,0,25µM
Cc1nc(SCC(=O)Nc2ccc3c(c2)OCCO3)c2oc3ccccc3c2n1,4µM,0,0,0,0,0
O=C(c1cc(C(F)(F)F)cc(C(F)(F)F)c1)N1CCC2(CCCN(c3ncccn3)C2)CC1,?,?,-,0[11.4 µM],0,0
CCOC(=O)c1cccc(Nc2nc(C)cc(C)n2)c1,0,0,0,0,0,0
O=C(CSc1nnc(-c2ccc(Br)o2)n1Cc1ccccc1)c1ccccc1F,?,20µM,0,0,0,0
COC(=O)c1ccccc1NC(=O)c1cnn2c(C(F)F)cc(C3CC3)nc12,?,16µM,0,0,0,0
O=CN1CC(=O)N(c2ccccc2)c2c([nH]c3ccccc23)C1,0,0,0,0,0,0
O=c1[nH]c(=O)c2nc(Br)n(C3OC(CO)C(O)C3O)c2[nH]1 (stereo not drawn),-,-,-,-,-,0
CCOC(=O)[C@]1(C(NC(=O)OC)c2ccccc2)CCCC1=O (stereo partly drawn),0[11.4 µM],0[11.4 µM],-,-,-,0[11.4 µM]
CCOC(=O)c1ccccc1NC(=O)CSc1ncc(C(=O)OCC)c(N)n1,?,20µM,0,0,0,0
SMILES,TSHR agonist,HEK293 cAMP ctrl,Bst PK mod,FLuc inh,Tau fil binding,ALOX15 inhib
N#C/C(=C\c1ccc(O)c(O)c1)S(=O)(=O)c1ccccc1,0,0,0,0,0,4µM
CN1CCN(CCCNc2nc3ccccc3c3nc(-c4ccccc4)nn23)CC1,0[11.4 µM],0,10,0,0,0
Clc1ccccc1-c1nn2c(Cn3cnc4ccccc43)nnc2s1,3.2µM,0,0,0,0,0
Oc1cc2c(cc1O)C1c3ccc(O)c(O)c3OCC1(O)C2 (stereo not drawn),-,-,-,-,-,5µM
NC(=O)COC(=O)C(Cc1ccccc1)NS(=O)(=O)c1ccccc1F (stereo not drawn),0,0,0,0,0,0
CC[N+](CC)(CC(=O)Nc1c(C)cccc1C)Cc1ccccc1,?,?,-,0,0,0
CCOC(=O)c1n[nH]c2ccccc12,-,-,0,0,-,-
CCC(Sc1nnc(C)s1)C(=O)Nc1nccs1 (stereo not drawn),?,25µM,0,0,0,0
O=C(C[N+]12CN3CN(CN(C3)C1)C2)c1ccc(-c2ccccc2)cc1,0[11.4 µM],0[11.4 µM],-,0[11.4 µM],3.2µM,0[11.4 µM]

# From PubChem BioAssay
